Data as given in PubChem BioAssay.

How the values were obtained:
[1] = system: Human papillomavirus type 1a protein E7 (residues 44-93); assay: small molecules binding HPV E7 44-93 – biochemical, small-molecule microarray, residues 44-93, 635 nm fluorescence, primary screen (AID 1108); conditions: fluorescence 635 nm, higher = more signal;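 further: E7 fragment applied at 1 µg/mL in TBST for 1 h at 4 C; score combines spot fluorescence with its signal to noise ratio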
[2] = hepatitis C replication reporter changes, two-sided – Huh7 cells, luciferase reporter, HCV replication inhibitor project, primary screen (AID 1109); conditions: Huh7 HCV replicon luciferase reporter, 48 h; higher = more signal;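 further: huh7 hepatoma cells harbouring a luciferase neomycin HCV replicon reporter; luciferase luminescence as measure of HCV replicon replication; test concentration not given here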
[3] = molecular target: Left-right determination factor 2 (Homo sapiens) (UniProt O00292); assay: small molecules binding LEFTY2 protein – biochemical, small-molecule microarray, 635 nm fluorescence scan, primary screen (AID 1110); conditions: higher = more signal
Left-right determination factor 2 (Homo sapiens), sequence (O00292 whole entry, looked up): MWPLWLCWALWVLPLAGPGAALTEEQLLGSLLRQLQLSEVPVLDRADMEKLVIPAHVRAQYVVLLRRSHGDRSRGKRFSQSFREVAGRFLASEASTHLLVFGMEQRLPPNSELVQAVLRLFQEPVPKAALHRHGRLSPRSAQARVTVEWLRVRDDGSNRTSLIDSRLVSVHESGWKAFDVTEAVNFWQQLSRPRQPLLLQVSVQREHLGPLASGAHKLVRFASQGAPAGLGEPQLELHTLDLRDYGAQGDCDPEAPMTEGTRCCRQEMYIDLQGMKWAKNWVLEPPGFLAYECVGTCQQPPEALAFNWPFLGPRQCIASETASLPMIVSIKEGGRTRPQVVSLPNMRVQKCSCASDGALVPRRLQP

[4] = molecular target: Calmodulin-1 (Homo sapiens) (UniProt P0DP23); assay: small molecules binding calmodulin-1 with EGTA – biochemical, small-molecule microarray, Cy5-labelled CALM1, profiling panel (AID 1111); conditions: Cy5-CALM1 binding fluorescence, higher = more signal;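 further: labelled calmodulin applied in Tris saline Tween buffer holding calcium plus EGTA and DTT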
[5] = molecular target: Calmodulin-1 (Homo sapiens) (UniProt P0DP23); assay: small molecules binding Ca-loaded calmodulin-1 – biochemical, small-molecule microarray, Cy5-labelled CALM1, plus calcium, artefact control for SMM control-protein annotation, profiling panel (AID 1112); conditions: Cy5-CALM1 binding fluorescence, higher = more signal;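 further: score merges spot fluorescence with signal to noise from triplicate slides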
[6] = probe aWnt5a binding to arrayed compounds – biochemical, biotinylated probe, 635/667 nm fluorescence, primary screen (AID 1113); conditions: small-molecule microarray, higher = more signal;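 further: score merges 667 nm fluorescence intensity with signal-to-noise per printed feature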
[7] = probe aShh binding to arrayed compounds – biochemical, biotinylated probe, 635/667 nm fluorescence, primary screen (AID 1114); conditions: small-molecule microarray, higher = more signal;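 further: probe is biotin-labelled aShh protein from a stem cell growth factor screen; measures binding of labelled protein to compounds printed on the slide; score merges feature fluorescence at 667 nm with signal-to-noise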
[8] = probe aNog binding to arrayed compounds – biochemical, biotinylated probe, 635/667 nm fluorescence, primary screen (AID 1115); conditions: small-molecule microarray, higher = more signal;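 further: probe is biotinylated aNog protein used at 0.15 µg/mL for 1 h at 4 C; z-score combines 667 nm fluorescence of each spot with its signal to noise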
[9] = molecular target: Torsin-1A-interacting protein 1 (Homo sapiens) (UniProt Q5JTV8); assay: compound microarray binding of lysate hLAP1 – cell lysate, small-molecule microarray, COS7 lysate, 635/667 nm fluorescence, primary screen (AID 1116); conditions: 635 nm fluorescence, higher = more signal
Torsin-1A-interacting protein 1 (Homo sapiens), sequence (Q5JTV8 whole entry, looked up): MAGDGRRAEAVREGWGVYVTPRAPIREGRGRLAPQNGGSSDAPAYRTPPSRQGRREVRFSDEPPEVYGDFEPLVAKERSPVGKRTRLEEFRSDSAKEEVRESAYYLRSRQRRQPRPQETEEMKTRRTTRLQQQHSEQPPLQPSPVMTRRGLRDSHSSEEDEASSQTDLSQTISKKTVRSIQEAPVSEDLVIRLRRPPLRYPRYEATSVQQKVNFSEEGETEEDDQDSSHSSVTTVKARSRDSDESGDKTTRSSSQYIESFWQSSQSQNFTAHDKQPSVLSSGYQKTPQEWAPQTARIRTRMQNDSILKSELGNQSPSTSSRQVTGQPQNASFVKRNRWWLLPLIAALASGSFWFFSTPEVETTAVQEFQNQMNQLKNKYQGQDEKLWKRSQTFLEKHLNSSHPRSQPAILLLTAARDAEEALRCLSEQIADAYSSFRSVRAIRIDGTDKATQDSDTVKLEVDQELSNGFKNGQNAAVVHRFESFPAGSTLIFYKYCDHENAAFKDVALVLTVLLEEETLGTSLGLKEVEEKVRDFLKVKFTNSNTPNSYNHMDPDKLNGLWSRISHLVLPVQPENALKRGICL

[10] = molecular target: Alpha-bungarotoxin (Bungarus multicinctus) (UniProt P60615); assay: compounds binding labelled alpha-BTX control protein – biochemical, small-molecule microarray, Alexa647 label, 635/667 nm fluorescence, artefact control for SMM control protein annotation, profiling panel (AID 1117); conditions: alpha-BTX-A647 binding fluorescence, higher = more signal
Alpha-bungarotoxin (Bungarus multicinctus), sequence (P60615 whole entry, looked up): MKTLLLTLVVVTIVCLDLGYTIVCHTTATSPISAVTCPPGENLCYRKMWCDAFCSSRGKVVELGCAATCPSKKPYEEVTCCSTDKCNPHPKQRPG

Row | Compound | composite z-score [1] | z-score [2] | composite z-score [3] | composite z-score [4] | composite z-score [5] | composite z-score [6] | composite z-score [7] | composite z-score [8] | composite z-score [9] | composite z-score [10]
1 | O=C1O[C@H](c2ccccc2)[C@H](c2ccccc2)N2[C@H]1[C@@H](C(=O)O)[C@]1(C(=O)Nc3ccccc31)[C@H]2c1ccc(OCCO)cc1 | 1.45 | 0.042 | -0.242 | 1.58 | 0.5 | -0.0977 | -0.187 | -0.574 | 0.811 | 0.968
2 | COC(=O)[C@@]1(Cc2ccc(F)cc2)[C@H]2c3cc(C(=O)N4CCCC4)n(Cc4ccc(OC(F)(F)F)cc4)c3C[C@H]2CN1C(=O)c1ccccc1 | 0.118 | 0.234 | -0.763 | 0.028 | 0.336 | 0.164 | 0.265 | 1.17 | 0.383 | -0.272
3 | CN(C)CCCCNC(=O)[C@H]1C[C@H]2C(=O)N[C@@H](CCCCN(C)C)C(=O)N2[C@H]1c1ccc(O)cc1 | -1.01 | 0.448 | 0.435 | -0.362 | -0.873 | -0.128 | -0.229 | -0.0446 | -0.178 | 0.457
4 | COC(=O)C(CC#Cc1ccc2c(c1)[C@]1(C(=O)N2)[C@H](C(N)=O)[C@H]2C(=O)O[C@H](c3ccccc3)[C@H](c3ccccc3)N2[C@@H]1c1ccccc1OCCO)C(=O)OC | 1.47 | -3.34 | 0.205 | 0.534 | 0.237 | -0.0721 | -0.291 | -0.0604 | 1.87 | 1.19
5 | C=CC[C@]1(C(=O)NCC(O)CO)N=C(c2ccc(OCCCO)cc2)O[C@H]1c1ccccc1CN=[N+]=[N-] (stereo not given in full) | 0.551 | -1.06 | -0.696 | 1.34 | 0.262 | 0.0181 | -0.0146 | -0.516 | 3.34 | 0.138
6 | CCOC(=O)C[C@H]1[C@H](OC(=O)Cc2ccc3c(c2)OCO3)[C@@H](NC(=O)CC(C)C)c2cc(OCCCO)ccc2N1C(=O)c1ccc2ccccc2n1 | 1 | -0.699 | 0.305 | 0.42 | -0.717 | -0.0405 | -0.221 | -0.0208 | 0.633 | 0.185
7 | C=C(C(=O)CC[C@@H](OC(=O)c1cccnc1)c1cccc(OCCO)c1)C(C)C | -0.501 | -2.12 | 0.415 | -0.323 | -1.4 | -0.0405 | -0.123 | -0.0784 | 0.534 | 0.316
8 | COCCOC(=O)N1C(=O)[C@@]2(c3cc(C#CCNC(N)=O)ccc31)[C@H](c1ccc(O)cc1)N1[C@H](c3ccccc3)[C@H](c3ccccc3)OC(=O)[C@H]1[C@@H]2C(=O)N1CCc2cc(OC)c(OC)cc2C1 | 1.31 | -0.281 | 0.266 | 0.111 | 0.118 | 0.586 | -0.167 | -0.25 | 0.712 | 0.857
9 | COCCCNC(=O)[C@@]1(c2ccc([N+](=O)[O-])cc2)CC(=O)N(C2CCCCC2)[C@@H]1c1ccc(CO)cc1I | -0.191 | -1.9 | -0.199 | 0.582 | -0.0952 | -0.0051 | -0.0904 | 0.968 | 1.17 | 0.302
10 | O=C(NCCN1CCOCC1)[C@@H]1c2ccccc2C(=O)N(CC23CC4CC(CC(C4)C2)C3)[C@H]1c1ccc(CO)cc1 | 1.45 | -2.21 | 0.662 | 1.7 | -0.236 | -0.0519 | -0.0362 | -0.112 | 0.405 | 1.43
11 | COCCOC(=O)N1C(=O)[C@@]2(c3cc(C#CCNC(N)=O)ccc31)[C@H](C(N)=O)[C@H]1C(=O)O[C@H](c3ccccc3)[C@H](c3ccccc3)N1[C@@H]2c1ccc(O)cc1 | -0.109 | 0.494 | -0.0417 | 0.062 | 0.662 | -0.0384 | 0.288 | -0.0245 | 0.0743 | -0.285
12 | CC[C@@H](O[Si](C#C[Si](C(C)C)(C(C)C)C(C)C)(C(C)C)C(C)C)c1cn(Cc2cccc(Cl)c2)nn1 | 0.906 | -0.959 | 0.374 | 0.0371 | -0.461 | -0.0194 | -0.154 | -0.124 | 0.403 | 0.485
13 | CO[C@H]1O[C@H](CO)[C@@H](OC(=O)Nc2ccccc2)[C@@H]2OC(=O)[C@@H](Cc3ccccc3)C/C=C/C[C@H](Cc3ccccc3)C(=O)O[C@@H]12 | 0.779 | -0.897 | -0.152 | -0.0442 | -0.845 | -0.0721 | -0.154 | -0.125 | 0.235 | 0.224
14 | C=C(COC)/C(=C/C[C@@H](OC(=O)c1ccncc1)c1ccccc1OCCO)c1cnc2ccccc2c1 | 1.24 | -2.8 | 1.14 | 0.528 | -0.469 | 0.067 | 0.111 | 0.361 | 1.47 | 2.96
15 | COc1cc(CO)cc(I)c1O[C@H]1C=C(C(=O)NCCO)C[C@@H](N(CCN2CCOCC2)C(=O)C2CCCO2)[C@@H]1O (stereo not given in full) | 0.35 | 0.109 | 0.445 | -0.292 | -0.671 | -0.0606 | -0.0769 | -0.248 | 0.11 | -0.197
16 | O=C1OCCC/C=C\[C@H]2OC34C=CCN(Cc5ccccc5)C(=O)[C@H]3N(CCO)C(=O)[C@@H]4C12 (stereo not given in full) | -0.574 | 0.0684 | 0.518 | -0.251 | 0.774 | -0.169 | -0.0709 | -0.33 | -0.447 | -1.06
17 | O=C1c2ccccc2[C@@]2(Cc3ccccc3N(CC(F)(F)F)C2=O)[C@H](c2ccc(CO)cc2)N1Cc1ccccc1 | -0.143 | -1.22 | 0.2 | -0.469 | 0.457 | 0.0371 | 0.0178 | -0.238 | -0.131 | -0.0056
18 | C=CCN1C(=O)[C@]2(O[C@H](CCO)[C@@H]([Si](C)(C)c3ccc(OC)cc3)[C@@H]2C)c2cc(N3C(=O)c4ccccc4Oc4ccccc43)ccc21 | 1.3 | -5.05 | 0.28 | 1.2 | 0.323 | -0.0203 | -0.0709 | -0.158 | -0.0465 | 0.378
19 | O=C1OC[C@@H](c2ccccc2)n2cc(/C=C/c3ccccc3)cc21 | 0.06 | -0.18 | -0.623 | -0.638 | -1.27 | -0.197 | -0.0709 | -0.367 | -0.948 | 0.45
20 | C=CCNC(=O)[C@H]1[C@@H]2C(=O)O[C@@H](c3ccccc3)[C@@H](c3ccccc3)N2[C@@H](c2ccc(OCCO)cc2)[C@]12C(=O)N(C(=O)OCCOC)c1ccc(C#CCNC(N)=O)cc12 | 1.06 | -0.197 | 0.716 | 1.17 | 0.152 | 0.291 | 0.194 | 0.49 | 1.33 | 2.1
21 | CCCNC(=O)[C@@]1(Sc2ccc(C)cc2)CC(=O)N(Cc2cc(C(F)(F)F)cc(C(F)(F)F)c2)[C@@H]1c1ccc(CO)cc1 | 0.156 | -1.83 | -0.272 | -0.159 | 0.441 | -0.0944 | -0.291 | -0.164 | 0.443 | 0.0468
22 | CC1C2C(CCCO)=CC(C3C(=O)N(C(N)=O)C(=O)C23)N1Cc1cccc(OC(F)(F)F)c1 (stereo not given) | 0.0396 | -1.07 | 0.246 | 0.366 | 0.41 | -0.096 | 0.13 | 0.528 | 1.26 | 1.32
23 | COC(=O)[C@@]1(Cc2ccc(F)cc2)[C@H]2c3cc(C(=O)N(C)C)n(Cc4ccc(C(F)(F)F)nc4)c3C[C@H]2CN1C(=O)c1ccccc1 | 1.38 | -2.42 | 0.22 | 2.27 | 0.789 | 0.15 | 0.25 | -0.235 | 0.0971 | 0.922
24 | COC(=O)C(CC#Cc1ccc2c(c1)[C@]1(C(=O)N2)[C@H](c2ccccc2OCCO)N2[C@H](c3ccccc3)[C@H](c3ccccc3)OC(=O)[C@H]2[C@@H]1C(=O)N1CCN(c2ncccn2)CC1)C(=O)OC | 1.37 | -2.63 | 0.595 | 0.999 | -0.154 | -0.152 | 0.178 | -0.158 | 0.664 | 0.876
25 | CC(C)C(=C=CC[C@H](O)c1cccc(OCCO)c1)C[C@H](O)c1ccccn1 | 0.106 | -0.423 | -0.256 | -0.356 | -0.78 | -0.096 | -0.289 | -0.147 | -0.334 | -0.579
26 | CC(C)N1C(=O)[C@@]2(Cc3ccccc31)c1ccccc1C(=O)N(Cc1ccccc1C(F)(F)F)[C@H]2c1ccc(CO)cc1 | 0.845 | -0.329 | -0.0311 | -0.157 | -0.0481 | 0.0607 | -0.09 | -0.0247 | 0.289 | -0.0261
